Experimental data published in PubChem BioAssay.
Calls of active or inactive are those of the source. Unless noted, no rule for the calls is given here.

Tests used:
[1] = A549 cell viability effects, profiling panel, calcein-AM fluorescence, 48 h, basal (AID 1162); conditions: higher = more signal; also: test concentration not given here
[2] = adipocyte viability effects, profiling panel, cell-based, 3T3-L1 adipocytes, calcein-AM fluorescence, 48 h, basal (AID 1163); conditions: 3T3-L1 adipocytes viability, higher = more signal; also: test concentration not given here
[3] = HepG2 cell viability effects, profiling panel, calcein-AM fluorescence, 48 h, basal (AID 1164); conditions: higher = more signal; also: test concentration not given here
[4] = MM1S cell viability effects, profiling panel, calcein-AM fluorescence, 48 h, basal (AID 1165); conditions: higher = more signal;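 also: viability of MM1S multiple myeloma cells under basal unstimulated conditions; test concentration not given here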
[5] = basal RPMI8226 viability, no added stimulus, profiling panel, cell-based, calcein-AM fluorescence, 48 h, PK04 Diversity Set (AID 1166); conditions: RPMI8226 myeloma viability, higher = more signal;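 also: cells grown under basal conditions without added stimulus; test concentration not given here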
[6] = basal HepG2 mitochondrial membrane potential changes, profiling panel, cell-based, JC-1 fluorescence, 24 h, 100 nL compound (AID 1167); conditions: higher = more signal; also: test concentration not given here
[7] = basal 3T3-L1 adipocyte mitochondrial potential changes, profiling panel, cell-based, JC-1 fluorescence, 3T3-L1 adipocytes, 24 h, 100 nL compound (AID 1168); conditions: JC-1 mitochondrial fluorescence, higher = more signal, called active from +8 up or from −8 down; also: test concentration not given here
[8] = basal RPMI8226 mitochondrial membrane potential changes, profiling panel, cell-based, JC-1 fluorescence, 24 h, 100 nL compound (AID 1169); conditions: RPMI8226 myeloma, JC-1 mitochondrial potential fluorescence, higher = more signal; also: test concentration not given here
[9] = basal MM1S mitochondrial membrane potential changes, profiling panel, cell-based, JC-1 fluorescence, 24 h, 100 nL compound (AID 1170); conditions: higher = more signal; also: test concentration not given here
[10] = A549 lung cancer cell viability effects, profiling panel, resazurin fluorescence, 24 h, PK04 Diversity Set (AID 1171); conditions: higher = more signal, called active from +8 up or from −8 down; also: test concentration not given here
[11] = HepG2 liver cancer cell viability effects, profiling panel, resazurin fluorescence, 24 h, PK04 Diversity Set (AID 1172); conditions: higher = more signal; also: test concentration not given here
[12] = basal S. cerevisiae growth modulation, no modifier, primary screen, OD600, strain BY4716, 24 h, basal condition (AID 1173); conditions: OD600, 24 h, higher = more signal, called active from +8 up or from −8 down
[13] = MM1S myeloma cell viability, profiling panel, resazurin fluorescence, basal, 24 h, PK04 Diversity Set (AID 1174); conditions: higher = more signal, called active from +8 up or from −8 down;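 also: MM1S multiple myeloma cell line; test concentration not given here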
[14] = molecular target: Dihydroorotate dehydrogenase (quinone), mitochondrial (Plasmodium falciparum (isolate 3D7)) (UniProt Q08210); test: PfDHODH enzyme inhibitors, primary screen, biochemical, C-terminal His tag, absorbance 600 nm (AID 1175); conditions: DCIP absorbance 600 nm, higher = more signal, called active from +8 up or from −8 down;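 also: recombinant parasite enzyme with a five histidine tag at its C terminus; test concentration not given here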
[15] = P. aeruginosa biofilm formation inhibitors, primary screen, strain PAO1, LB-PBS medium, absorbance 600 nm (AID 1176); also: test concentration not given here; conditions: P. aeruginosa PAO1 growth/biofilm, A600, 12 h; higher = more signal
[16] = S. cerevisiae RM11-1a growth modifiers, primary screen, strain RM11-1a, OD600, basal, 24 h (AID 1177); conditions: OD600, 24 h, higher = more signal, called active from +8 up or from −8 down;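 also: cultures grown under basal conditions with no added stressor; test concentration not given here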
[17] = E. coli acrAB mutant growth effects, primary screen, E. coli filamentation inducers, strain DRC39, OD650, 24 h (AID 1178); conditions: higher = more signal, called active from +8 up or from −8 down;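 also: growth measured as culture turbidity by optical density at 650 nm; test concentration not given here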
[18] = E. coli acrAB mutant growth effects, primary screen, E. coli filamentation inducers, strain DRC39, OD650, 48 h (AID 1179);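 also: screen aims at cell division blockers that make cells filament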; conditions: E. coli DRC39 delta-acrAB growth, higher = more signal, called active from +8 up or from −8 down
[19] = RPMI8226 myeloma cell viability, profiling panel, resazurin fluorescence, basal, 24 h, PK04 Diversity Set (AID 1180); conditions: higher = more signal;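 also: RPMI8826 multiple myeloma cell line at 5000 cells per well; test concentration not given here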
[20] = molecular target: E3 ubiquitin-protein ligase XIAP (Homo sapiens) (UniProt P98170); test: XIAP binders, primary screen, biophysical, small-molecule microarray, fluorescence 635 nm (AID 1181); conditions: small-molecule microarray binding, higher = more signal;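 also: score merges 667 nm emission and signal to noise over triplicate slides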
E3 ubiquitin-protein ligase XIAP (Homo sapiens), sequence (P98170 whole entry, looked up): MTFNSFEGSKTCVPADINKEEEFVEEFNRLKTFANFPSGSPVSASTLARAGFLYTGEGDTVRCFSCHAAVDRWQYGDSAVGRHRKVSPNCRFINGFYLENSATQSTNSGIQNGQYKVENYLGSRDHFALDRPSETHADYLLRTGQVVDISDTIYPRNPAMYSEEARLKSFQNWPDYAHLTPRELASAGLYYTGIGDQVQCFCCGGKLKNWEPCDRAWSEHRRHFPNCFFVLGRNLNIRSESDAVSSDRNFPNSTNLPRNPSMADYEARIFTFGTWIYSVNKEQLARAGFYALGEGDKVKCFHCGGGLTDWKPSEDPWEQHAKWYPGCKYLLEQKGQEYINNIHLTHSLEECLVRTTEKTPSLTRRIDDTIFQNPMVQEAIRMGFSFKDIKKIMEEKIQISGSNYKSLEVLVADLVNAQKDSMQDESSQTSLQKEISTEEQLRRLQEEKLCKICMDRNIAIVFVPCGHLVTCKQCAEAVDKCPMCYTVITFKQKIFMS

Dihydroorotate dehydrogenase (quinone), mitochondrial (Plasmodium falciparum (isolate 3D7)), sequence (Q08210 whole entry, looked up): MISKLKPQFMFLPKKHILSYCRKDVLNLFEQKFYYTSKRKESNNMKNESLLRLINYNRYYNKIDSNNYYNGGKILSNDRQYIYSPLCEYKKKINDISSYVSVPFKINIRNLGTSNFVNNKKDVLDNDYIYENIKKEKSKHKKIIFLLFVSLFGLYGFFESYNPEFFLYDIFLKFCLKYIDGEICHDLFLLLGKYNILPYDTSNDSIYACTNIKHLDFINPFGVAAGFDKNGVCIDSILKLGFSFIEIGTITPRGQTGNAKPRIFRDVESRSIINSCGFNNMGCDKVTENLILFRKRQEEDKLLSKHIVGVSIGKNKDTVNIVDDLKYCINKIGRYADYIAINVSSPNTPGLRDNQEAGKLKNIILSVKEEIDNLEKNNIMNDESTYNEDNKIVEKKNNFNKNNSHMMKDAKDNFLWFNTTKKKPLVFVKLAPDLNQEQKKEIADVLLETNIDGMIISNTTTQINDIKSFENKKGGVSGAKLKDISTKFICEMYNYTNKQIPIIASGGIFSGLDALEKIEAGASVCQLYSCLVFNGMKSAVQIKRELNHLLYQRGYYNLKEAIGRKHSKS

Row | Compound | z-score [1] | z-score [2] | z-score [3] | z-score [4] | z-score [5] | z-score [6] | z-score [7] | z-score [8] | z-score [9] | z-score [10] | z-score [11] | z-score [12] | z-score [13] | composite z-score [14] | z-score [15] | z-score [16] | z-score [17] | z-score [18] | z-score [19] | composite z-score [20]
1 | C=CC[C@]1(C(=O)O)COC(c2ccc(OCCCO)cc2)=N1 | 0.083 | -0.206 | -0.148 | -0.0046 | -0.571 | 0.0919 | 0.224 (inactive) | -0.0187 | -0.116 | -0.408 (inactive) | 0.264 | 0.32 (inactive) | 0.546 (inactive) | 0.146 (inactive) | 0.37 (inactive) | -0.643 (inactive) | -0.353 (inactive) | -0.201 (inactive) | -0.1 | 0.1
2 | CCCC[C@@H]1C[C@H]1[C@@H](NC(=O)Cc1ccccc1)c1ccc(-c2ccccc2)cc1 | -0.902 | -0.12 | -0.323 | -0.378 | -1.48 | -0.929 | -0.118 (inactive) | 0.043 | -1.71 | 0.261 (inactive) | 1.21 | 0.953 (inactive) | 0.143 (inactive) | 0.183 (inactive) | -1.19 (inactive) | 0.636 (inactive) | -0.104 (inactive) | 0.289 (inactive) | -1.18 | -0.0351
3 | CCCCC(=C=CC[C@@H](O)c1ccccc1OCCO)C[C@@H](O)COCc1ccccc1 | 0.75 | 0.52 | 0.522 | -2.34 | -2.12 | 0.554 | 0.623 (inactive) | -0.261 | 0.13 | 0.607 (inactive) | -0.202 | -0.984 (inactive) | 0.12 (inactive) | -2.09 (inactive) | 0.0478 (inactive) | -2.79 (inactive) | 0.666 (inactive) | 0.406 (inactive) | 0.267 | 0.0022
4 | NC(=O)NCC#Cc1ccc2c(c1)[C@]1(C(=O)N2)[C@H](C(=O)O)[C@H]2C(=O)O[C@H](c3ccccc3)[C@H](c3ccccc3)N2[C@@H]1c1ccc(OCCO)cc1 | 0.0179 | 0.359 | -0.519 | 0.231 | 0.12 | -2.3 | -0.483 (inactive) | 0.00293 | 0.12 | 0.721 (inactive) | 0.626 | 0.0086 (inactive) | 0.557 (inactive) | -0.932 (inactive) | 0.545 (inactive) | -0.285 (inactive) | -0.0444 (inactive) | -0.721 (inactive) | 0.547 | 0.361
5 | COc1ccccc1CN1C(=O)c2ccccc2[C@@]2(Cc3ccccc3N(CC(F)(F)F)C2=O)[C@@H]1c1ccc(CO)cc1 | -0.912 | -0.744 | 0.162 | 0.291 | -0.956 | -0.505 | -0.363 (inactive) | -0.0759 | -0.946 | -0.682 (inactive) | -0.108 | 0.981 (inactive) | -0.987 (inactive) | -11.7 (active) | 0.723 (inactive) | 0.36 (inactive) | 0.224 (inactive) | 0.499 (inactive) | -0.624 | 0.0819
6 | CC1=C([C@H](O)CCc2ccccc2)[C@H](CO)[C@@H]2C(=O)N(C)C(=O)[C@@H]2C1 | 1.18 | -0.371 | -0.473 | 0.236 | -0.245 | -0.622 | 0.459 (inactive) | -0.0985 | -0.279 | -0.39 (inactive) | -0.0457 | -2.32 (inactive) | -0.382 (inactive) | -1.2 (inactive) | 0.176 (inactive) | 0.291 (inactive) | 0.15 (inactive) | 0.181 (inactive) | 0.149 | -0.152
7 | O=C1NC(=O)C2C1C=CC(C(O)c1ccco1)N2Nc1ccccn1 (stereo not given) | -0.291 | -0.0855 | -0.125 | -0.0456 | -0.529 | -1.33 | -0.688 (inactive) | 0.127 | -0.154 | -0.974 (inactive) | -1.32 | 0.461 (inactive) | -1.68 (inactive) | 0.257 (inactive) | 0.956 (inactive) | 0.254 (inactive) | -0.457 (inactive) | -0.21 (inactive) | -1.09 | -0.0342
8 | [N-]=[N+]=NCc1ccccc1C[C@@]1(C(=O)N2CCCCC2)N=C(c2ccc(OCCCO)cc2)O[C@@H]1c1ccccc1 | -1.26 | -0.813 | -2.13 | -3.11 | -4.35 | 0.622 | -0.209 (inactive) | -1.28 | -2.34 | -0.949 (inactive) | -0.876 | -0.59 (inactive) | -5.49 (inactive) | 1.53 (inactive) | 0.137 (inactive) | 1.95 (inactive) | 0.297 (inactive) | 0.696 (inactive) | -4.9 | -0.279
9 | COCCOC(=O)N1C(=O)[C@@]2(c3cc(C#CC4=CCCCC4)ccc31)[C@H](c1ccc(OCCO)cc1)N1[C@H](c3ccccc3)[C@H](c3ccccc3)OC(=O)[C@H]1[C@@H]2C(=O)NC[C@H](O)c1ccccc1 | 0.148 | 0.72 | 0.688 | -1.54 | -2.03 | -0.9 | 0.758 (inactive) | -0.784 | -0.964 | 0.607 (inactive) | 0.334 | 2.36 (inactive) | -0.363 (inactive) | 0.184 (inactive) | 3.6 (inactive) | 2.83 (inactive) | -0.441 (inactive) | -0.16 (inactive) | -0.48 | -0.12
